Laboratory results: PubChem BioAssay AID540356 (Broad Institute, 2011)
Screen size: about 2,500 compounds; about 360 (14%) were called active.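 Rule for the calls: active = signal-lowering compounds whose fitted half-maximal concentration AC50 is no higher than ten times their top tested concentration; inconclusive = flat curve with 30 to 70% inhibition, or poor fit; inactive = flat within 30%, signal increase, or AC50 above limit.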 Not all results are given here.

experiment: non-specific inhibitors of H2O2 luminol chemiluminescence – biochemical, luminescence, no ALR or DTT, cherry-pick, artefact control for ALR inhibitor project, dose response (AID 540356); conditions: HRP/H2O2 luminol luminescence counterscreen; series mostly up to 10 µM

SMILES	AC50
Cc1ccc(NNC(=O)c2ccno2)cc1Cl	0.327 µM (active)
Cc1ccc(-c2cnc(SCCNC(=O)c3ccco3)[nH]2)cc1	inactive
O=C(NNc1ccc(O)cc1)c1ccc(Br)cc1	9.05 µM (active)
COc1ccc(-c2cn[nH]c2-c2ccc(OC)cc2O)cc1	inactive
O=C(NC1CCCCC1)N1CCN(c2ccc(Cl)cc2)CC1	inactive
CCn1c(-c2ccccc2O)n[nH]c1=S	inactive
Cc1ccc(Sc2ccc(S(=O)(=O)Nc3ccc(C(=O)O)cc3)cc2)cc1C	inactive
NNC(=O)c1cc(-c2ccccc2)sc1N	inactive
O=C1CC(=O)N(c2ccccc2)N1c1ccccc1	inactive
COc1ccc(N2CCN(C(=O)Cc3cccs3)CC2)cc1	inactive
CCN(CC)c1ccc(C2CC(=O)Nc3cc(OC)c(OC)cc32)cc1 (stereo unspecified)	inactive
O=[N+]([O-])c1ccc(-c2cn(-c3ccccc3F)c(=S)[nH]2)cc1	inactive
Fc1ccc(CN2C3=NCCN3c3ccccc32)cc1	inactive
Cc1ccc(-c2nc(Nc3cccc(C)c3)sc2CC(=O)O)cc1	inactive
CSc1nc(O)c(Nc2cccc(Cl)c2)c(=O)[nH]1	inactive
COc1ccccc1-n1cnc2cc(NCc3ccccc3O)ccc21	inactive
CCc1ccc(NCc2ccc(OC)c(Cn3ccnc3)c2)cc1	inactive
Cn1c(CNS(=O)(=O)c2ccc(Br)cc2)n[nH]c1=S	inactive
Nc1ccc2nc[nH]c2c1	inactive
CC[C@@H](C)[C@H](NC(=O)Cc1c(C)c2cc3c(C)coc3c(C)c2oc1=O)C(=O)O	inactive
CN1CC(=O)N(CC(=O)Nc2ccc(SC(F)F)cc2)C1=O	inactive
COc1ccccc1NS(=O)(=O)c1cc([N+](=O)[O-])ccc1N/N=C/c1c[nH]c2ccccc12	inactive
O=C(Nc1ccccc1N1CCCC1)c1ccccc1F	inactive
CC(=NC1CCCC1)c1c(C)[nH]n(-c2nc3ccccc3s2)c1=O	inactive

SMILES	AC50
N#Cc1cnn(-c2ccccc2)c1NC(=O)CN1CCN(c2ccccc2)CC1	inactive
C=CCn1c(C(C)NC(=O)c2cccc(C)c2)n[nH]c1=S (stereo unspecified)	inactive
CCN(CC)c1ccc(/C=N\NC(N)=O)cc1	inactive
Cc1ccc(CN2CCN(/N=C/c3ccc(O)c(O)c3)CC2)cc1	inactive
CCN(CCNC(=O)C1CCN(S(=O)(=O)c2cccc3nsnc23)CC1)c1ccccc1	inactive
Cc1ccc2nc(C)cc(N/N=C/c3ccccc3O)c2c1	inactive
O=C(O)c1ccc(Sc2nnc(-c3cccc(Br)c3)o2)c([N+](=O)[O-])c1	inactive
COc1cccc(OC)c1C(=O)N1CCN=C1SCc1cccnc1	inactive
Cc1cc(-c2nsc(=O)o2)c(S(C)(=O)=O)s1	inactive
O=C(O)C(c1ccccc1)N1C(=O)/C(=C\c2ccc(-c3cccc(Cl)c3)o2)SC1=S (stereo unspecified)	inactive
COc1cc(C(=S)N(C)C)ccc1O	inactive
COc1cc(-c2nc(=S)[nH][nH]2)cc(OC)c1OC	3.9 µM (active)
COc1ccc(N2CCN(C(=O)CCNS(=O)(=O)c3ccccc3)CC2)cc1	inactive
CC(=O)Oc1ccc(-c2cccc(C(=O)N(C)c3ccc(O)cc3)c2)cc1	inactive
CC(C)c1ccc(S(=O)(=O)Nc2ccc(O)c(Sc3ncn[nH]3)c2)cc1	9.35 µM (active)
COc1ccc(OC)c(N(CC(N)=O)S(=O)(=O)c2ccc(OC)c(OC)c2)c1	inactive
COC(=O)Nc1ccc(S(=O)(=O)N2CCC(C(=O)N(C)C3CCCCC3)CC2)cc1	inactive
CC(C)c1ccc(NC(=O)Cc2c(C(=O)O)n(C)c3ccccc23)cc1	inactive
NNC(=O)c1cccc(COc2ccccc2Br)c1	inactive
O=C(O)Cn1cc(C(=S)N2CCCCC2)c2ccccc21	inactive
Nc1ccc(CCc2ccc(N)cc2)cc1	inactive
CCN(CC)c1ccc(C(=O)N/N=C(\C)c2ccc(O)cc2)cc1	inactive
COc1c(F)c(F)c(C(=O)O)c(Nc2ccc(C)cc2C)c1F	inactive
Clc1nnc(N2CCCCC2)c2ccccc12	inactive

SMILES	AC50
CN(C)c1ccc(NC(=O)CN2CCc3ccccc3C2)cc1	inactive
Cc1ccc2nc(-c3cccc(N)c3)[nH]c2c1	inactive
COc1ccc(Cc2nc3ccccc3n2CC(=O)N/N=C/c2ccc(O)cc2)cc1OC	inactive
Cc1cccc(N2CC(C(=O)Nc3ccccc3N3CCCC3)CC2=O)c1C (stereo unspecified)	inactive
CCN(CC)c1ccc(NC(=O)c2ccc(Br)o2)cc1	> 10 µM (inactive)
CC(=O)Nc1ccc(N2C(=O)CSC2c2ccccc2[N+](=O)[O-])cc1 (stereo unspecified)	inactive
CCN(CCCNC(=O)CNC(=O)Cn1cnc2ccccc2c1=O)c1ccccc1	inactive
CN(C)c1ccc(NC(=O)CN2CCN(S(=O)(=O)c3cc(Cl)ccc3Cl)CC2)cc1	inactive
O=c1ccc(-c2n[nH]c(=S)n2-c2ccc(F)c(Cl)c2)n[nH]1	inactive
Cc1ccc(S(=O)(=O)NN2C(=O)/C(=C/c3cccnc3)SC2=S)cc1	inactive
N/C(=N/O)c1ccccc1N1CCC(Cc2ccccc2)CC1	inactive
Cc1cc(C)nc(NN2C(=O)/C(=C/c3ccc(O)cc3)SC2=S)n1	inactive
Cc1cc(C(=O)N2CCCC(Nc3ccc(C(C)C)cc3)C2)nn1C (stereo unspecified)	inactive
CC12CCC(C(=O)N/N=C/c3ccc(O)cc3)(OC1=O)C2(C)C (stereo unspecified)	8.23 µM (active)
Cn1c(C2CCCCC2)nc2cc(N)ccc21	inactive
COc1ccccc1N1CCN(S(=O)(=O)c2ccccc2)CC1	inactive
COc1cccc(/C=N/NC(=O)CC2C(=O)NN=C2C)c1O (stereo unspecified)	inactive
COc1ccc(N2CCN(CC(=O)Nc3ccc(C)c(C)c3)CC2)cc1	inactive
Nc1ccc(-c2nc3ccccc3[nH]2)cc1	inactive
Cc1cccc(C(=O)Nc2ccc(O)cc2)c1	inactive
Oc1ccc(O)c(-c2cnns2)c1	5.54 µM (active)
O=C(NCCCN1CCCC1)c1ccc2c(Cl)c3c(nc2c1)CCCC3	inactive
CCn1c(-c2ccc(Cl)cc2)n[nH]c1=S	inactive
C/C(=N\NC(=O)c1ccc(N/N=C(\C)c2ccncc2)cc1)c1ccncc1	7.62 µM (active)

SMILES	AC50
Cc1nc(-c2cccc(N)c2)cs1	inactive
O=C(Cn1cc(C(F)(F)F)ccc1=O)N/N=C/c1ccc(O)cc1	inactive
Cc1cc(C)n2cc(CSc3nc4ccccc4[nH]3)nc2n1	inactive
CC1CCC2C(C1)Nc1c(C(=O)O)cccc1C2(C)C (stereo unspecified)	inactive
Oc1ccccc1N1CCN(c2nnnn2-c2ccccc2)CC1	inactive
Cc1[nH]c2ccccc2c1/C=N/NC(=O)Cc1cccs1	inactive
CN(CC(=O)N1CCN(c2ccccc2)CC1)S(=O)(=O)c1cnc[nH]1	inactive
S=c1[nH]nc(C2CCCCC2)n1/N=C/c1ccccn1	inactive
O=c1/c(=C/c2ccc(O)cc2)sc2n1CCCN=2	9.71 µM (active)
Cc1cccc(Oc2ccc3c(c2)cc(C(=O)O)n3C)c1	inactive
O=C(CCN1CCN(C(c2ccccc2)c2ccccc2)CC1)N/N=C/c1ccc(O)cc1	inactive
CC(C)(C)c1ccc(-c2nc3cc(N)ccc3o2)cc1	inactive
COc1ccc(S(=O)(=O)N/N=C(/C)c2ccncc2)c(OC)c1	inactive
Oc1[nH]c2ccccc2c1C1=NCCCC1	inactive
O=C(O)CCCN1C(=O)/C(=C\c2ccc(-c3nc4ccccc4s3)o2)SC1=S	inactive
Cc1cccc(C2CN(C)CCc3c2cc(O)c(O)c3Cl)c1 (stereo unspecified)	8.78 µM (active)
Cc1ccc(S(=O)(=O)Nc2ccc(N(C)C)cc2)cc1	inactive
CC(C)(C)c1cc(-c2n[nH]c(=S)n2-c2ccccc2F)n[nH]1	inactive
Cc1ccc(NC(=O)CCC(=O)N/N=C/c2ccc(O)cc2)cc1	inactive
COc1ccc(N2C(=O)CSC2c2ccncc2)cc1 (stereo unspecified)	inactive
O=C(Nc1nc(-c2ccccc2)ns1)c1cccs1	inactive
S=c1[nH]nc(-c2ccc(Cl)cc2)n1-c1ccc(Cl)cc1	inactive
CN(C)S(=O)(=O)c1cccc(-c2cn3cccnc3n2)c1	inactive
CN=c1scc(-c2ccccc2F)n1/N=C(\C)c1cccnc1	inactive

SMILES	AC50
COc1cccc(-c2noc(Cn3nc(C)c([N+](=O)[O-])c3C)n2)c1	inactive
Nc1ncc(Br)cc1S(=O)(=O)NCCC(=O)N1CCN(c2ccccc2)CC1	inactive
COc1cc(/C=C/c2ccc(O)cc2)cc(OC)c1	inactive
Cc1ccc(-n2c(-c3ccc(Cl)cc3)n[nH]c2=S)c(C)c1	inactive
Cc1ccc(C2SCC(=O)N2c2ccccc2)cc1 (stereo unspecified)	inactive
CC(C)c1ccc(NC2CCCN(C(=O)c3cscn3)C2)cc1 (stereo unspecified)	inactive
CCCCN(C)S(=O)(=O)c1ccc(C(=O)Nc2nnc(-c3ccco3)o2)cc1	inactive
O=C(Cc1ccccc1)NNc1c2ccccc2nc2ccccc12	inactive
COc1ccccc1-c1cc(-c2ccc(O)cc2)nc(N)c1C#N	inactive
CN(C)c1cccc(C(=O)NCc2ccccc2)c1	inactive
O=C(NNc1c2ccccc2nc2ccccc12)c1ccccc1O	inactive
CC(=O)NC(C)C(c1cccs1)N1CCN(c2ccccc2)CC1 (stereo unspecified)	inactive
Cc1ccc(N/N=C2/CCCNC2=O)cc1	inactive
O=C(CC(=O)N/N=C/c1ccc(O)cc1)N/N=C/c1ccc(O)cc1	2.72 µM (active)
Cn1cccc1CC(=O)N/N=C/c1ccc([N+](=O)[O-])cc1	inactive
Fc1ccc(-c2ccnc(=S)[nH]2)cc1	2.78 µM (active)
Cc1ccsc1C=Nc1ccc(O)cc1	inactive
Cc1cccc(N2CCN(C(=O)C3CCCN(S(=O)(=O)c4cnc[nH]4)C3)CC2C)c1 (stereo unspecified)	inactive
CSCc1ccc(C(=O)NC(C)c2ccc(-n3ccnc3)cc2)cc1 (stereo unspecified)	inactive
COc1cc(OC)cc(C(=O)Nc2ccc(S(=O)(=O)Nc3cc(C)nc(C)n3)cc2)c1	inactive
